cytoskel mod: modifiers of cytoskeleton assembly | AID 836 | inhibition, % at 2 µM | HUVEC TNFa F-actin phalloidin imaging, high content | actives 0.18% (n = 91,000);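 active = inhibition above the batch mean plus 3 SD and confirmed as a hit by visual image inspection, cut at about 30% in these data, passing the limit was not always enough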
CYP2C9 inhib: blocks human cytochrome P450 2C9. inhibition, % at 5 µM. CYP2C9 Supersomes, luciferin-H conversion, luminescence. actives 20% (n = 96,000). P11712;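 active = blocking of liver enzyme CYP2C9 beyond about 50% at 5 µM, limit read from the data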
Target sequence (P11712 whole entry, looked up): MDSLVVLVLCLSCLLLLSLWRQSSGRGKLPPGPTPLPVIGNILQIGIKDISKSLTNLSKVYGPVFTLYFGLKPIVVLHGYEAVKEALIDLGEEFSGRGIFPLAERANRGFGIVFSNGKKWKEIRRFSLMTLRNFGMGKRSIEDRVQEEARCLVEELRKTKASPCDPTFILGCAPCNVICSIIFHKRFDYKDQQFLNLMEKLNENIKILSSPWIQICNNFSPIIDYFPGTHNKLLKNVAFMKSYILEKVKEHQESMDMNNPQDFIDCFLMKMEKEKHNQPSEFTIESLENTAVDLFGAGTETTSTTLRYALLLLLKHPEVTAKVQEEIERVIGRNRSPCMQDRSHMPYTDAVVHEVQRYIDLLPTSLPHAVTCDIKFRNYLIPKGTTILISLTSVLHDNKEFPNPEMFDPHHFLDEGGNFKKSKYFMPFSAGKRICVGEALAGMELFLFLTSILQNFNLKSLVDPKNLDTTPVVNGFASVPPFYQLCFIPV
E-sel TNF inh: blocks E-selectin expression induced by TNF alpha; actives 0.71% (n = 120,000); AID 1246; HUVEC TNFa-induced E-selectin immunofluorescence, high content; inhibition, % at 2 µM;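 active = inhibition above the batch mean plus 3 SD, and confirmed as a hit on visual image review, cut at about 43% in these data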
CYP2C19 inh: blocks human cytochrome P450 2C19; P33261; CYP2C19 Supersomes, luciferin-H EGE luminescence, 30 min; inhibition, % at 5 µM; actives 21% (n = 96,000); AID 778;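 active = CYP2C19 inhibition above a set limit at 5 µM in the primary screen, cut at about 50% in these data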
CYP2C19 activ: increases human CYP2C19 enzyme activity. 96,000 tested, under 10 active. recombinant CYP2C19, luciferin-H EGE luminescence; active compounds read high; 0 = fully inhibited enzyme, 1 = untreated enzyme. activation factor at 5 µM. P33261;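 active = activation factor of at least 2 at 5 µM in the primary screen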
CYP2C9 activ: increases human cytochrome P450 2C9 activity | P11712 | activation factor at 5 µM | actives 1.4% (n = 96,000) | recombinant CYP2C9, luciferin-H conversion, luminescence; active compounds read high; factor 1 = untreated enzyme, 0 = blocked | AID 1024;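 active = activation factor of 2 or more for CYP2C9 at a 5 µM dose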
Numbers stand for hits; i = inactive; nt = no result given. A selection: hits, their analogues and other compounds. The true share with any hit is near 22%.

SMILES	cytoskel mod	CYP2C9 inhib	E-sel TNF inh	CYP2C19 inh	CYP2C19 activ	CYP2C9 activ
CCOC(=O)COc1cccc2c(=O)n(CC(=O)N3CCCc4ccccc43)ccc12	i	i	i	i	i	i
CN1C(=O)c2ccc(C(=O)Nc3nccs3)cc2C1=O	nt	nt	i	nt	nt	nt
CCCc1cc(=O)oc2c(C)c(OCC(=O)c3ccc(N4CCCC4)cc3)ccc12	i	i	i	i	i	i
COc1cc(C(=O)n2nc(C)cc2C)ccc1O	i	i	i	i	i	i
CC(=O)c1cccc(NC(=O)C2CCCCC2)c1	i	i	i	i	i	i
CCCCOc1ccccc1Cn1c(=O)oc2ccc(C)cc21	i	87.7	i	86.8	i	i
CCOc1ccccc1NC(=O)C1CCCN(S(=O)(=O)c2cccc3nsnc23)C1 (stereo not drawn)	i	53	i	52	i	i
Cc1ccccc1N1C(=O)c2cccc3c(N(C)CCO)ccc(c23)C1=O	i	i	i	50	i	i
COc1ccc(NC(=O)C2CCCN2C(=O)NCc2ccccc2)cc1OC (stereo not drawn)	i	nt	i	nt	nt	nt
CC1=CCC2C(=O)N(c3cc(C)on3)C(=O)C2C1 (stereo not drawn)	i	nt	i	nt	nt	nt
Cc1ccc(C(=O)N2C(=S)C(c3ccc(F)cc3)=NC23CCN(C)CC3)cc1	nt	nt	i	nt	nt	nt
COCC(C)n1c(C)cc(C(=O)CSc2ccc(NC(C)=O)cc2)c1C (stereo not drawn)	i	i	i	81	i	i
COc1cccc(NS(=O)(=O)c2ccc(OC)c(OC)c2)c1	nt	i	i	100	i	i
COc1ccccc1OCC(=O)Nc1nnc(-c2ccco2)s1	nt	i	i	i	i	i
Cc1nc(NCc2ccco2)c2oc3ccccc3c2n1	i	62.9	i	77.0	i	i
CC(C)N(C(=O)CSc1nc2ccccc2n1-c1ccccc1)C(C)C	i	nt	i	51	i	nt
O=C(Nc1ccccc1N1CCOCC1)c1ccccc1NS(=O)(=O)c1ccc(F)c(F)c1	i	80.7	i	i	i	i
Cc1cc(F)ccc1S(=O)(=O)Nc1ncnc2sccc12	nt	nt	i	nt	nt	nt
CCOC(=O)C1CCN(C(=S)Nc2cccc(C)c2)CC1	i	i	nt	96	i	i
CCOC(=O)c1c(NC(=O)Nc2ccccc2)sc(C)c1C	i	i	i	i	i	i
COC(=O)c1ccc(/C=N/N2CCN(Cc3ccccc3)CC2)cc1	i	i	i	i	i	i
CCc1ccc(OCC(=O)NC(NC(=S)Nc2ccc(C)cc2C)C(Cl)(Cl)Cl)cc1 (stereo not drawn)	i	57	i	54	i	i
CSc1nc2oc3c(c2c2nncn12)CC(C)(C)SC3	i	i	nt	i	i	i
CN1CCN(C(=O)c2ccc3c(=O)n4c(nc3c2)CCCCC4)CC1	i	i	i	i	i	i
CC(NC(=O)c1ccc(S(=O)(=O)N(C)C)cc1)c1ccccc1 (stereo not drawn)	i	54	i	i	i	i
SMILES	cytoskel mod	CYP2C9 inhib	E-sel TNF inh	CYP2C19 inh	CYP2C19 activ	CYP2C9 activ
Cc1csc(SCCn2c(Br)nc3c2c(=O)[nH]c(=O)n3C)n1	nt	nt	i	nt	nt	nt
CC(=O)c1ccc(NC(=O)Nc2ccccc2)cc1	i	63	i	50	i	i
CC(C)CNC(=O)c1cc2nc3c(c(C(F)(F)F)n2n1)CCc1ccccc1-3	i	88.4	i	68.1	i	i
Cc1noc(C)c1S(=O)(=O)N1CCCC(C(=O)NCc2ccccn2)C1 (stereo not drawn)	i	i	i	i	i	i
CC(NC(=O)CN(C)Cc1nc2ccccc2c(=O)[nH]1)c1ccccc1 (stereo not drawn)	i	i	i	i	i	i
c1ccc(-c2cc(CSc3nc4ccccc4[nH]3)on2)cc1	i	62.1	i	i	i	i
Cc1ccc(S(=O)(=O)NC(c2ccccc2)C(C)C(=O)n2nc(C)cc2C)cc1 (stereo not drawn)	i	i	i	100	i	i
Cc1ccc(C2(C)NC(=O)N(CCOc3ccccc3)C2=O)cc1 (stereo not drawn)	i	i	81.7	76.9	i	i
O=C(NCCCn1ccnc1)c1cc2c(s1)CCCCC2	i	73	i	93	i	i
Brc1ccccc1-c1nnc2sc(Cc3ccccc3)nn12	i	62	i	95	i	i
O=C(CCn1cccc1)Nc1ccccc1F	i	i	nt	i	i	i
CCOc1ccccc1N=c1oc2cc(O)ccc2cc1C(=O)NCC1CCCO1 (stereo not drawn)	i	53.4	i	i	i	i
CC(=O)NCCc1nc2ccccc2n1Cc1ccc(C)cc1	i	i	i	69	i	i
COc1cccc(/C=N/NC(=O)c2ccccc2N(Cc2ccccc2)S(=O)(=O)c2ccccc2)c1OC	i	80	i	i	i	i
CCOc1cc(S(=O)(=O)NCc2ccco2)c(OCC)cc1-n1cnnn1	i	69	nt	i	i	i
CSc1nnc(-c2sc3cc(C(F)(F)F)cnc3c2-c2cccnc2)n1C	i	i	i	i	i	i
Cc1ccc(NC(=O)C(C)c2ccc(-c3ccccc3)c(F)c2)cc1 (stereo not drawn)	i	96	i	i	i	i
COc1cccc2cc(C(=O)N3CCCCC3C)c(=O)oc12 (stereo not drawn)	i	nt	i	nt	nt	nt
O=C(OC1CCOC1=O)c1cc(-c2ccc(Cl)cc2)nc2ccccc12 (stereo not drawn)	i	i	i	i	i	i
CCOC(=O)CC1C(C(=O)OCC)ON2OC(C(=O)OC)C(C(=O)OCC)C12 (stereo not drawn)	i	i	i	i	i	i
O=C1CC(c2ccc(F)c(Br)c2)C2=C(CCCC2=O)N1 (stereo not drawn)	nt	i	i	69	i	i
O=C(c1ccccc1)C(C(=O)N1CCc2ccccc2C1)n1ccccc1=O (stereo not drawn)	nt	nt	i	nt	nt	nt
Cc1ccc(CS(=O)(=O)Cc2ccc(C(=O)NCC3CCCO3)o2)cc1 (stereo not drawn)	i	i	i	i	i	i
COc1ccc(Cn2c(-c3ccc(OC)cc3)nc3ccccc32)cc1	i	nt	i	nt	nt	nt
CCn1c(SCC(=O)c2ccc(NS(=O)(=O)c3ccccc3)cc2)nnc1-c1cccs1	i	94	i	i	i	i
Cc1nc2sc(C(c3cccc(F)c3)N3CCC(O)CC3)c(O)n2n1 (stereo not drawn)	i	i	i	i	i	i
CCCCCCSc1cc(C)nc2ncnn12	i	i	nt	66	i	i
NC(=O)CN(c1ccccc1)C1SC(=O)N(Cc2ccccc2)C1=O (stereo not drawn)	i	i	i	52	i	i
CCn1c(=O)c(C(=O)Nc2cccnc2)c(O)c2ccccc21	i	nt	i	nt	nt	nt
COc1ccc(CCNC(=O)c2c(-c3ccccc3Cl)noc2C)cc1	i	67.6	i	79.8	i	i

Assay outcomes from PubChem BioAssay.
